Source: PubChem BioAssay
Active and inactive are the calls of the source.

How the values were obtained:
Albumin (Bos taurus) = Albumin (Bos taurus) (UniProt P02769); assay: bovine serum albumin binders on microarray, profiling panel, artefact control for SMM control protein annotation, biochemical, small-molecule microarray, Alexa647 label, 635/667 nm fluorescence (AID 1118); settings: BSA-A647 binding, fluorescence 635 nm, higher = more signal;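 note: score merges 667 nm emission intensity and signal-to-noise per printed compound spot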
Chain of Albumin (Bos taurus) (P02769 whole entry, looked up): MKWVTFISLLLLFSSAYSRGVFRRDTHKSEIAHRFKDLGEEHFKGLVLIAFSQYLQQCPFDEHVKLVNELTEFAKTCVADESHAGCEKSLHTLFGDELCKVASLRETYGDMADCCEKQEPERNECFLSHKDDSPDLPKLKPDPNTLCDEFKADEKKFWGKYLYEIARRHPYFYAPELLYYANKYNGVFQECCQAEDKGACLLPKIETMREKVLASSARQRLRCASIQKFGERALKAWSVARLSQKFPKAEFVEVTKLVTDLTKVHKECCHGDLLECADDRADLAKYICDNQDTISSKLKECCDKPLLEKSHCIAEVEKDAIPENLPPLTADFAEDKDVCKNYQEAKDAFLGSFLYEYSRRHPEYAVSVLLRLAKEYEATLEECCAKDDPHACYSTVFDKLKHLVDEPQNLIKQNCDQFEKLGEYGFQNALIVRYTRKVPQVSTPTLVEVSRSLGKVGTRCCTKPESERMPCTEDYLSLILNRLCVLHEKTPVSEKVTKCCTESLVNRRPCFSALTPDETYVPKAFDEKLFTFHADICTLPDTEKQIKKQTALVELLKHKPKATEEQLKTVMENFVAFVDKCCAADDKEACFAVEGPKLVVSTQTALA

[1] = small-molecule microarray binders of probe aXIP, primary screen, biochemical, NeuroSMM set, 635/667 nm fluorescence (AID 1119); settings: higher = more signal, called active from +8 up or from −8 down;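 note: probe is the protein aXip251-270 applied at 1 µg/mL to compound-printed slides; binding of probe to printed compounds measured as 667 nm fluorescence plus signal to noise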
[2] = small-molecule binders of probe aNOTCH3, primary screen, biochemical, small-molecule microarray, 635/667 nm fluorescence (AID 1120); settings: higher = more signal;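 note: probe is a biotin-tagged antibody raised against NOTCH3 rather than NOTCH3 protein; score merges spot fluorescence near 667 nm with spot signal to noise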
[3] = small-molecule binders of probe aNOTCH2, primary screen, biochemical, small-molecule microarray, 635/667 nm fluorescence (AID 1121); settings: higher = more signal;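 note: score merges feature fluorescence read at 667 nm with its signal to noise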
[4] = target: Carbonic anhydrase 2 (Homo sapiens) (UniProt P00918); assay: CAII small-molecule binders, profiling panel, biochemical, small-molecule microarray, Alexa647-labelled CAII (AID 1122); settings: CAII-A647 binding fluorescence, higher = more signal
[5] = COS7 lysate on small-molecule microarray, probe aHis, 635 nm (AID 1123); settings: COS7 cell lysate, fluorescence, higher = more signal;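 note: z-score combines 667nm fluorescence intensity with signal-to-noise per printed compound spot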
[6] = compound binding in COS7 lysate, probe aLAP1, primary screen, cell lysate, small-molecule microarray (AID 1124); settings: probe aLAP1, fluorescence, higher = more signal;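 note: lysate comes from COS7 cells expressing LAP1 and is applied at 0.3 µg/mL; score merges spot fluorescence near 667 nm with signal-to-noise over triplicate slides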
Sam68 (KHDRBS1) = assay: Sam68 small-molecule binders, primary screen, biochemical, small-molecule microarray, 635 nm fluorescence (AID 1125); settings: small-molecule microarray binding, higher = more signal;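 note: score merges 667 nm channel intensity with signal to noise over triplicate slides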
[7] = tested on: Chordin-like protein 2 (CHRDL2); assay: CHRDL2 small-molecule binders, primary screen, biochemical, small-molecule microarray, 635 nm fluorescence (AID 1126); settings: small-molecule microarray binding, fluorescence 635 nm; higher = more signal;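 note: printed compound slides probed with Chrdl2 protein at 4 µg/mL for 1 h at 4 C; score merges 667 nm emission intensity with signal to noise over three replicate slides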
[8] = target: Concanavalin-A (Canavalia ensiformis) (UniProt P02866); assay: ConA small-molecule binders, primary screen, artefact control for SMM control protein annotation, biochemical, small-molecule microarray, Alexa647 label, 635 nm (AID 1127); settings: ConA-A647 binding fluorescence, higher = more signal;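 note: z combines 667 nm emission intensity with signal-to-noise across three replicate slides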
Chain of Concanavalin-A (Canavalia ensiformis) (P02866 whole entry, looked up): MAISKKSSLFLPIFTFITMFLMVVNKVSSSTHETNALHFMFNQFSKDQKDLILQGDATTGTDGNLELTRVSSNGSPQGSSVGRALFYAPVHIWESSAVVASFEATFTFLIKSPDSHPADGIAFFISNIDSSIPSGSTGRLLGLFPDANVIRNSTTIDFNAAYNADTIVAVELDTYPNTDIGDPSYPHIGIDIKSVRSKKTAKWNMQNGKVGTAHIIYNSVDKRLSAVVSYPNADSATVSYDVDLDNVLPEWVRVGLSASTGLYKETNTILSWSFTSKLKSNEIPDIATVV

[9] = anti-His antibody binders, primary screen, artefact control for SMM control protein annotation, biochemical, small-molecule microarray, 635 nm fluorescence (AID 1128); settings: anti-His Alexa647 antibody binding, higher = more signal;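 note: score merges feature fluorescence with signal-to-noise for each printed compound spot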
[10] = tested on: Human papillomavirus type 1a E7 protein (residues 1-88); assay: HPV1a E7 small-molecule binders, primary screen, biochemical, small-molecule microarray, residues 1-88, 635 nm (AID 1129); settings: small-molecule microarray binding, fluorescence 635 nm; higher = more signal
[11] = target: Focal adhesion kinase 1 (Homo sapiens) (UniProt Q05397); assay: small-molecule microarray binders of FAK, primary screen, biochemical, 635/667 nm fluorescence, BSA, DTT (AID 1130); settings: PTK2 binding, 635 nm fluorescence, higher = more signal;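 note: composite of spot emission at 667 nm and signal to noise over triplicate slides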
Chain of Focal adhesion kinase 1 (Homo sapiens) (Q05397 whole entry, looked up): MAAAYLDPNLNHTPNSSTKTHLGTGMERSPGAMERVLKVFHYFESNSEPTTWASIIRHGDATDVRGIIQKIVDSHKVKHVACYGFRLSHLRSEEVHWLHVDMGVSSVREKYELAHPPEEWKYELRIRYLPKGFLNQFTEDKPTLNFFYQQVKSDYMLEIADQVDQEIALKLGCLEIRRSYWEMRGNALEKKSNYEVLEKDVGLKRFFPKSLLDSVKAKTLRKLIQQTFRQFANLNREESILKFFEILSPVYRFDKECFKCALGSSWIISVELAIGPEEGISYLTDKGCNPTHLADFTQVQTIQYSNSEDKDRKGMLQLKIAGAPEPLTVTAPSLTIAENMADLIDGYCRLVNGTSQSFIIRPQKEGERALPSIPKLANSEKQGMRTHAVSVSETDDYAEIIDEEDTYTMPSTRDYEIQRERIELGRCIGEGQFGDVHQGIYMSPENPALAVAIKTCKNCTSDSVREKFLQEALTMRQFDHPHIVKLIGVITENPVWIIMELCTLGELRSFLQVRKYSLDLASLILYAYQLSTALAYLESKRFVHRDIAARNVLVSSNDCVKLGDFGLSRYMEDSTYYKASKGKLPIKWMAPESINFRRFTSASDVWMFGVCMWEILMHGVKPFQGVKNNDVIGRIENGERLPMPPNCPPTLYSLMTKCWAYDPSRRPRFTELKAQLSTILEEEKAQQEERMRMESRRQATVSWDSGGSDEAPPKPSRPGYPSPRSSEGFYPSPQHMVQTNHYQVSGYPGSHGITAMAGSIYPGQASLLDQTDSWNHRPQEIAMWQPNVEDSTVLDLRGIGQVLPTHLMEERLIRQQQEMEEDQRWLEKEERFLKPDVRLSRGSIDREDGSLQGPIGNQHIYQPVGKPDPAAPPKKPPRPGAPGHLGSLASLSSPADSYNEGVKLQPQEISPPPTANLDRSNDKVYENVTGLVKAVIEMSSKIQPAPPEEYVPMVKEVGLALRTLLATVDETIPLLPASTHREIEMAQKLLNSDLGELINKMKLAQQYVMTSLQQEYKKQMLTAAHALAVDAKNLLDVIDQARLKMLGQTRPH

[12] = tested on: Fibrinogen (Alexa647-labelled); assay: fibrinogen binders on compound microarrays, profiling panel, artefact control for SMM control-protein annotation, biochemical, small-molecule microarray, 635/667 nm fluorescence (AID 1131); settings: fibrinogen-A647 binding fluorescence, higher = more signal;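 note: z-score merges 667 nm fluorescence with per-spot signal-to-noise over triplicate slides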
[13] = target: Follistatin (Homo sapiens) (UniProt P19883); assay: follistatin binders on small-molecule microarrays, primary screen, biochemical, small-molecule microarray, 635/667 nm fluorescence (AID 1132); settings: FST binding, 635 nm fluorescence, higher = more signal
Chain of Follistatin (Homo sapiens) (P19883 whole entry, looked up): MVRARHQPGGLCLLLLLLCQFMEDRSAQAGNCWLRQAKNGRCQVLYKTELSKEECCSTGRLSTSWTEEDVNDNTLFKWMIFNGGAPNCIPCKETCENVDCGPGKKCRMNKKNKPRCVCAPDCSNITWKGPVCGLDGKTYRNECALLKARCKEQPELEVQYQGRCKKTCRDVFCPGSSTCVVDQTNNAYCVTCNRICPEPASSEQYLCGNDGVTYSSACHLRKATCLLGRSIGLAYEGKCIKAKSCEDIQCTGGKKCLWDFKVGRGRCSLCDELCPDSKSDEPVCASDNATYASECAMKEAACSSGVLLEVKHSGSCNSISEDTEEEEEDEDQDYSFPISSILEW

[14] = target: Fibroblast growth factor 2 (Homo sapiens) (UniProt P09038); assay: FGF2 binders on small-molecule microarrays, primary screen, biochemical, small-molecule microarray, 635/667 nm fluorescence (AID 1133); settings: small-molecule microarray binding, FGF2, fluorescence 635/667; higher = more signal
Chain of Fibroblast growth factor 2 (Homo sapiens) (P09038 whole entry, looked up): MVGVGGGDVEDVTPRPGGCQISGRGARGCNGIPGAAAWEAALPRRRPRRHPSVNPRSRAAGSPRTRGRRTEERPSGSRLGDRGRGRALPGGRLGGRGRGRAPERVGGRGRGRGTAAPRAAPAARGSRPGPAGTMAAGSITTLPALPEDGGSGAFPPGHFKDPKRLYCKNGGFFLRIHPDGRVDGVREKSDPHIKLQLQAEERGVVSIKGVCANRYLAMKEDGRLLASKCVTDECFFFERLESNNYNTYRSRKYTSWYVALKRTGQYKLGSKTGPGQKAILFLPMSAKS

[15] = mitochondrial membrane potential change in A549 cells, profiling panel, cell-based, JC-1 fluorescence, basal, 24 h, 100 nL (AID 1138); settings: higher = more signal;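 note: A549 lung adenocarcinoma cells under basal conditions with no added stimulus; test concentration not given here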
Lefty1 = Lefty1 binders on small-molecule microarrays, primary screen, biochemical, small-molecule microarray, 635/667 nm fluorescence (AID 1139); settings: small-molecule microarray binding, fluorescence 635/667; higher = more signal
[16] = tested on: wheat germ agglutinin (Triticum aestivum), Alexa647-labelled; assay: wheat germ agglutinin binders on compound microarrays, profiling panel, artefact control for SMM control-protein annotation, biochemical, small-molecule microarray, 635/667 nm fluorescence (AID 1140); settings: WGA-A647 binding, 635 nm fluorescence, higher = more signal;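 note: score merges 667 nm feature emission with signal to noise over triplicate slides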
[17] = target: Luciferin 4-monooxygenase (Photinus pyralis) (UniProt P08659); assay: firefly luciferase enzyme inhibitors, primary screen, biochemical, luminescence, purified enzyme, 2006 set (AID 1141); settings: SteadyGlo luminescence, 30 min, higher = more signal, called active from +8 up or from −8 down;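 note: cell-free assay with purified firefly luciferase at 100 ng per well in PBS; test concentration not given here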
Chain of Luciferin 4-monooxygenase (Photinus pyralis) (P08659 whole entry, looked up): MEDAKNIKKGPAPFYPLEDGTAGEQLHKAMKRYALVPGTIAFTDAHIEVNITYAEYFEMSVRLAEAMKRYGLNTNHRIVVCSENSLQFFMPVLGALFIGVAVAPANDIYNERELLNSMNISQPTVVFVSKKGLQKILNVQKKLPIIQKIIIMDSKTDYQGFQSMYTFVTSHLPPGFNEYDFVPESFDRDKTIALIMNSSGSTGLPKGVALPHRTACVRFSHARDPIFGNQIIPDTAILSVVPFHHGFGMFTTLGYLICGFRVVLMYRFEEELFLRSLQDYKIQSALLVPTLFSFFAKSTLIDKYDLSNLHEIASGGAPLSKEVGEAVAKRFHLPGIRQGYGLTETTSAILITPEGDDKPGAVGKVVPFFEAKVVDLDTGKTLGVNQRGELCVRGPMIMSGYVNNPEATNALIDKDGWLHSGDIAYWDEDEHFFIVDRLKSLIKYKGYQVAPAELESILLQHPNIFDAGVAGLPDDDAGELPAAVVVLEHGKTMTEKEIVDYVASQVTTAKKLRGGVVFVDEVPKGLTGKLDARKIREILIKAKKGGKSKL

With `COCCOC(=O)N1C(=O)[C@@]2(c3cc(C#CCCO)ccc31)[C@H](c1ccccc1OCCO)N1[C@H](c3ccccc3)[C@H](c3ccccc3)OC(=O)[C@H]1[C@@H]2C(=O)NC[C@H](O)c1ccccc1` as the compound, how does the composite z-score (Albumin (Bos taurus)) read?
Its composite z-score is 0.25.

What about the composite Z-score [1] of the same compound?
The composite Z-score was 0.0022 (inactive).

What about the composite z-score [2] of the same compound?
Its composite z-score is -0.0197.

And the composite z-score [3]?
The composite z-score was -0.0753.

What about the composite z-score [4] of the same compound?
The composite z-score was 0.204.

What about the composite z-score [5] of the same compound?
Its composite z-score is 2.15.

And the composite z-score [6]?
The composite z-score was 0.35.

What about the composite z-score (Sam68 (KHDRBS1)) of the same compound?
Its composite z-score is 1.31.

What about the composite z-score [7] of the same compound?
Its composite z-score is 0.524.

And the composite z-score [8]?
Its composite z-score is 0.859.

And the composite z-score [9]?
The composite z-score was 2.02.

What about the composite z-score [10] of the same compound?
The composite z-score was 0.907.

What about the composite z-score [11] of the same compound?
Its composite z-score is 1.07.

What about the composite z-score [12] of the same compound?
Its composite z-score is 0.756.

What about the composite z-score [13] of the same compound?
The composite z-score was 1.5.

What about the composite z-score [14] of the same compound?
The composite z-score was 1.7.

What about the z-score [15] of the same compound?
Its z-score is 0.891.

What about the composite z-score (Lefty1) of the same compound?
Its composite z-score is 1.61.

And the composite z-score [16]?
The composite z-score was 1.01.

And the z-score [17]?
Its z-score is -1.74 (inactive).

For `CCCNC(=O)[C@@]1(Sc2ccc(C)cc2)CC(=O)N(Cc2cc(C(F)(F)F)cc(C(F)(F)F)c2)[C@@H]1c1ccc(CO)cc1I`, which composite z-score (Albumin (Bos taurus)) is on record?
The composite z-score was 0.502.

And the composite Z-score [1]?
The composite Z-score was 0.414 (inactive).

What about the composite z-score [2] of the same compound?
Its composite z-score is -0.125.

What about the composite z-score [3] of the same compound?
The composite z-score was 0.0042.

What about the composite z-score [4] of the same compound?
Its composite z-score is 0.883.

And the composite z-score [5]?
The composite z-score was 0.918.

What about the composite z-score [6] of the same compound?
The composite z-score was 0.349.

And the composite z-score (Sam68 (KHDRBS1))?
The composite z-score was 0.354.

And the composite z-score [7]?
The composite z-score was -0.605.

And the composite z-score [8]?
The composite z-score was -0.12.

What about the composite z-score [9] of the same compound?
The composite z-score was -0.187.

And the composite z-score [10]?
Its composite z-score is -0.574.

What about the composite z-score [11] of the same compound?
Its composite z-score is -0.101.

What about the composite z-score [12] of the same compound?
Its composite z-score is -0.0242.

And the composite z-score [13]?
Its composite z-score is -0.0247.

And the composite z-score [14]?
Its composite z-score is -1.22.

What about the z-score [15] of the same compound?
The z-score was -0.283.

And the composite z-score (Lefty1)?
The composite z-score was -0.487.

And the composite z-score [16]?
The composite z-score was -0.405.

What about the z-score [17] of the same compound?
Its z-score is -0.839 (inactive).

Which composite z-score (Albumin (Bos taurus)) does the source give for `C[N+](C)(C)CCCC[C@@H]1NC(=O)[C@@H]2C[C@H](C(=O)NCCCCCNC(=O)CS)[C@H](c3ccc(O)cc3)N2C1=O` here?
Its composite z-score is -0.172.

What about the composite Z-score [1] of the same compound?
Its composite Z-score is -0.419 (inactive).

What about the composite z-score [2] of the same compound?
The composite z-score was -0.152.

What about the composite z-score [3] of the same compound?
Its composite z-score is -0.179.

What about the composite z-score [4] of the same compound?
Its composite z-score is 0.728.

What about the composite z-score [5] of the same compound?
Its composite z-score is 1.05.

What about the composite z-score [6] of the same compound?
Its composite z-score is 0.453.

What about the composite z-score (Sam68 (KHDRBS1)) of the same compound?
The composite z-score was 0.245.

And the composite z-score [7]?
The composite z-score was -0.479.

What about the composite z-score [8] of the same compound?
Its composite z-score is 1.12.

And the composite z-score [9]?
The composite z-score was 1.6.

And the composite z-score [10]?
Its composite z-score is 0.076.

What about the composite z-score [11] of the same compound?
Its composite z-score is -0.0206.

And the composite z-score [12]?
Its composite z-score is 0.141.

And the composite z-score [13]?
Its composite z-score is 1.46.

And the composite z-score [14]?
Its composite z-score is 1.19.

What about the z-score [15] of the same compound?
The z-score was 1.52.

And the composite z-score (Lefty1)?
The composite z-score was 1.02.

And the composite z-score [16]?
Its composite z-score is 0.477.

And the z-score [17]?
Its z-score is -0.703 (inactive).

Which results are given for `CC(C)(C)OC(=O)CC[C@@]12N=C(c3ccc(OCCCO)cc3)O[C@@H]1c1ccccc1N(Cc1ccccc1)C2=O`?
composite z-score (Albumin (Bos taurus)): 0.0674; composite Z-score [1]: 1.83 (inactive); composite z-score [2]: -0.122; composite z-score [3]: -0.0318; composite z-score [4]: 0.434; composite z-score [5]: 1.67; composite z-score [6]: 0.583; composite z-score (Sam68 (KHDRBS1)): 1.15; composite z-score [7]: 0.145; composite z-score [8]: 1.05; composite z-score [9]: 2.92; composite z-score [10]: 1; composite z-score [11]: 1.16; composite z-score [12]: 0.214; composite z-score [13]: 1.39; composite z-score [14]: 0.54; z-score [15]: 1.43; composite z-score (Lefty1): 0.345; composite z-score [16]: 0.036; z-score [17]: -2.14 (inactive)

With `COCCOC(=O)N1C(=O)[C@@]2(c3cc(C#CC4(O)CCCCCC4)ccc31)[C@H](c1ccccc1OCCO)N1[C@H](c3ccccc3)[C@H](c3ccccc3)OC(=O)[C@H]1[C@@H]2C(=O)Nc1nc2ccccc2s1` as the compound, how does the composite z-score (Albumin (Bos taurus)) read?
The composite z-score was 0.655.

And the composite Z-score [1]?
The composite Z-score was -0.344 (inactive).

And the composite z-score [2]?
Its composite z-score is -0.0942.

And the composite z-score [3]?
Its composite z-score is -0.0843.

And the composite z-score [4]?
The composite z-score was 0.53.

And the composite z-score [5]?
The composite z-score was 1.16.

What about the composite z-score [6] of the same compound?
The composite z-score was 0.417.

And the composite z-score (Sam68 (KHDRBS1))?
The composite z-score was 1.16.

And the composite z-score [7]?
The composite z-score was 0.478.

And the composite z-score [8]?
Its composite z-score is 1.18.

What about the composite z-score [9] of the same compound?
Its composite z-score is 1.84.

And the composite z-score [10]?
Its composite z-score is 1.21.

And the composite z-score [11]?
Its composite z-score is 0.862.

And the composite z-score [12]?
Its composite z-score is 0.805.

And the composite z-score [13]?
Its composite z-score is 1.39.

And the composite z-score [14]?
Its composite z-score is 1.16.

And the z-score [15]?
Its z-score is -1.56.

What about the composite z-score (Lefty1) of the same compound?
Its composite z-score is 1.5.

What about the composite z-score [16] of the same compound?
Its composite z-score is 1.14.

And the z-score [17]?
Its z-score is -2.53 (inactive).
